# Data as given in PubChem BioAssay AID686970 (National Center for Advancing Translational Sciences (NCATS), 2013).
# In all, about 360,000 compounds went through this assay and about 6,000 (1.7%) were called active. Inconclusive results (about 8%) are left out. The entries come from a sample that favours actives as a whole. Values without a mark were called inactive. The call rests on the fitted dose curve; in most records, active means well fitted cell-killing curve with a large enough effect; inconclusive means small, poorly fitted or top-dose-only effect, or effect the other way; inactive means flat fitted curve, though single readings scatter.
# Experiment: qHTS for induction of synthetic lethality in tumor cells producing 2HG: qHTS for the HT-1080-NT fibrosarcoma cell line; further: nearly all actives have a fitted effect of over 55% in size
# Settings: HT-1080-NT fibrosarcoma viability, CellTiter-Glo ATP luminescence, 48 h; series mostly up to 46.1 µM; activity, negative = less viability: at the top concentration
# Description: Unbiased genomic sequencing for 22 glioma genomes found recurrent mutation of IDH1 on chromosome 2q33, a gene encoding the cytosolic isoform of IDH1 associated with the tricarboxylic acid cycle (TCA) that catalyzes the oxidative decarboxylation of isocitrate, yielding alpha-ketoglutarate and CO2 via NADP+ to NADPH conversion. Subsequent studies confirmed the recurrent IDH mutations in up to 70% of secondary gliomas and in 10% of AML cases. In addition, the somatic mutation of cancer-associated IDH1 is a point mutation resulting in various amino-acid substituents at Arginine132 (IDH1 R132), a key residue found in the enzyme's active site that when mutated, results in the loss-of-function in metabolizing isocitrate but confers a gain-of-function to produce the oncometabolite 2-hydroxyglutarate (2HG). This in effect defines IDH1 as an oncogene and provides an extraordinary opportunity to discover chemical probes against mutant IDH1 that may translate into much needed new therapies for glioma and AML patients.
# This assay aims to perform a synthetic lethal screen for chemical probes specific for 2HG-producing tumor cells using matched paired cell lines (1) HT-1080-NT fibrosarcoma cell line that overproduces 2HG and (2) HT-1080-IDH1KD cell line which has IDH1 expression knocked-down. Desirable compounds are toxic to the NT fibrosarcoma cells but not to the IDH1KD cell line. The data in this AID corresponds to the results of the qHTS against the HT-1080-NT fibrosarcoma cell line.
# [1] Dang L, Jin S, Su SM. IDH mutations in glioma and acute myeloid leukemia. Trends of Mol Med. 2010; 16(9): 387-97.
# [2] Dang L et al. Cancer-associated IDH1 mutations produce 2-hydroxyglutarate. Nature. 2010; 465(7300):966.
# NIH Molecular Libraries Probe Production Centers Network [MLPCN]
# NIH Chemical Genomics Center [NCGC]
# Assay Submitter (PI): Lenny Dang Ph.D., Agios Pharmaceuticals
# Suspensions of trypsinized HT-1080-NT cells were dispensed into white, tissue culture-treated, solid 1536-well plates at 5uL/well (750 cells/well final concentration) in RPMI medium supplemented with 5% FBS. Plates were incubated at 37 degrees C for 2 hours, after which 23 nL of compounds or DMSO were delivered to each well using a pin tool. Plates were then incubated at 37 degrees C for an additional 48 hours. CellTiter-Glo viability reagent (Promega) was dispensed into wells (2.5uL/well) and incubated at room temperature for 10 minutes. The plates were measured on a PerkinElmer ViewLux plate reader for luminescent signal (clear filter, 1 sec exp). DMSO-treated control wells and media-only (no cells) control wells were used to normalize %Activity of identified toxic compounds; DMSO-treated wells corresponded to 0%Activity (100% viability), while media-only controls were used to normalize 100%Activity (0% viability).
# Concentration-response curves were fitted to the signals arising from the resulting luminescence. The concentration-effect curves were then classified based on curve quality (r2), response magnitude and degree of measured activity, and compounds were subsequently categorized based on their curve class.
# Potency means the concentration at half of the fitted maximal effect.
Structure (SMILES),"activity, negative = less viability [%]",Potency
CCCCOC(=O)Nc1nnc(CC(=O)NCc2ccccc2)s1,,4.11 µM (active)
COc1ccc(CC(=O)Nc2sc(Cc3ccccc3)c(C)c2C(N)=O)cc1,-16.4,
Cc1cc(Br)cn2c(Cc3ccccc3C(F)(F)F)c(C3CCCCC3)nc12,22.8,
COc1ccc(NC(=O)c2nc(-n3nc(C)cc3C)ccc2Cl)cc1Cl,1.16,
O=C(NCc1ccc(F)cc1)c1cc(C2CCCCN2C(=O)C2CCCCC2)on1 (stereo not drawn),1.47,
Cc1cccc(N(CC(=O)N2CCCC2)S(C)(=O)=O)c1C,9.09,
CCc1nc2ccc(C(=O)N(C)Cc3ccco3)cn2c1N(C)C(=O)Cc1ccccc1,12.2,
C=CCSC1=C(C#N)C(c2cc(Br)c(O)c(OC)c2)CC(=O)N1 (stereo not drawn),-2.43,
COc1ccc(S(=O)(=O)N(C)C[C@H]2OCc3cnnn3CCCC(=O)N([C@H](C)CO)C[C@H]2C)cc1,15.6,
CCC(C(=O)OCC(=O)Nc1ccccc1-c1ccccc1)c1ccccc1 (stereo not drawn),-1.42,
COc1cc2nc(N3CCCN(C)CC3)nc(NC3CC3)c2cc1OC,-21.4,
CCS(=O)(=O)Nc1cccc(-c2cc(-c3ccccc3)c3cc(C)ccc3n2)c1,,23.1 µM (active)
CCCOc1ccc(/C=N/NC(=O)C2CC2)c(OCCC)c1,-1.92,
CN1OC[C@@H]2CN(S(=O)(=O)c3cccc4ccccc34)[C@H](c3ccc(N4CCCCC4)cc3)C[C@@H]21,-19.7,
O=C(O)C1CC(=O)N(Cc2cccnc2)C1 (stereo not drawn),9.15,
Cc1sc2nc(-c3ccccc3F)oc(=O)c2c1C,1.74,
CCCCN1C[C@H](c2ccc(Br)cc2)[C@@H](CC(=O)Nc2ccc(Br)cc2)C1=O,-4.62,
COC(=O)[C@H]1C[C@H](OC(=O)NCc2ccccc2)[C@@]2(O)CN(S(=O)(=O)c3ccc(C)cc3)CC2[C@H]1C(=O)OC (stereo partly drawn),-0.355,
COCc1cccc(-c2csc(C(O)c3ccc(F)cc3)n2)c1 (stereo not drawn),-11.2,
Cc1ccnc(SC2CC(=O)N(c3ccccc3)C2=O)n1 (stereo not drawn),-0.41,
COC(=O)c1sc(-c2ccc(C(C)(C)C)cc2)cc1NC(=O)/C=C/C(=O)O,,11.6 µM (active)
CCC(C)CN1C(=O)CN(S(C)(=O)=O)CC1(C)C(=O)Nc1ccc2c(c1)OCCO2 (stereo not drawn),-1.35,
COc1ccc(CCNC(=S)NC(=O)/C=C/c2ccc(C)cc2)cc1OC,,6.31 µM (active)
CCOC(=O)N1CCN(S(=O)(=O)c2ccc(OC)cc2)CC1,5.1,

Structure (SMILES),"activity, negative = less viability [%]",Potency
O=C(NCc1ccccc1)C1CNCC(C(=O)NCc2ccccc2)C1 (stereo not drawn),5.71,
O=C(CCCN1C(=O)C(c2ccccc2)Oc2cccnc21)Nc1ccccc1Br (stereo not drawn),-2.47,
COc1ccc(Nc2ccc3ccccc3c2)cc1,-25.9,
CCOc1cccc(-n2nnnc2-c2ccc(OC)cc2)c1,,5.8 µM (active)
COc1cc(OC)cc(C(=O)N[C@H](C(=O)Nc2nc3ccccc3[nH]2)C(C)C)c1,,1.16 µM (active)
CC(C)c1cc(C(=O)N(C)C2CCCN(Cc3ccccc3F)C2)n(C)n1 (stereo not drawn),-7.41,
COc1ccc(CNC(=O)c2nnn(CC(=O)Nc3cc(C)cc(C)c3)c2N)cc1,1.9,
CCCCc1c(-c2ccc(Br)cc2)ncn1CCc1ccccc1OC,,9.2 µM (active)
O=C(OC1CC2CC1[C@H]1CCCCN1C2=O)N1CCOCC1 (stereo partly drawn),16,
CNc1cc(-c2c(OC)cccc2OC)ncn1,6.96,
CSc1ccccc1NC(=O)COC(=O)CCCOc1ccc(C)cc1,3.43,
CCOC(=O)[C@]12CCC=C1N(CCC1=CCCCC1)C(=O)[C@H](CC(=O)NCc1ccc(C)o1)C2,9.86,
N#Cc1cccc(NC(=O)c2cc(C3CCCCN3C(=O)CCc3ccccc3)on2)c1 (stereo not drawn),-5.5,
Cc1ccc([C@H]2C[C@H](O)[C@@H](n3cc(COC(=O)c4ccccc4)nn3)CN2C(=O)C2CCCCC2)cc1,-17.4,
C/C(=N\NC(=O)Cc1ccc(Cl)cc1)c1ccccn1,,1.78 µM (active)
COc1ccc(OCC(O)CN(C)C(=O)C(C)Oc2ccccc2)cc1 (stereo not drawn),-4.49,
COc1ccc(C(=O)N/N=C2\CCS(=O)(=O)c3ccc(F)cc32)cc1OC,,20.6 µM (active)
CC(=O)Nc1ccc(C=CC(=O)c2ccc([N+](=O)[O-])cc2)cc1,7.09,
COc1cc(F)ccc1-c1cc(C(=O)NCC2CCCCC2)[nH]n1,28.9,
O=C(Nc1ccc(OC(F)(F)F)cc1)c1ccc2c(c1)no[n+]2[O-],,18.4 µM (active)
COC(=O)C1(C(=O)OC)C/C=C\CN(S(=O)(=O)c2ccccc2[N+](=O)[O-])CCC1,11.2,
Cc1sc2ccccc2c1CNC[C@H]1O[C@@H](n2ccc(=O)[nH]c2=O)[C@H](O)[C@@H]1O,21.8,
COc1ccc(NC(=O)CN(C)C(=O)c2ccc(COc3ccccc3)o2)cc1,6,
CC(C)[C@H](NC(=O)c1ccccc1F)C(=O)Nc1cccc(S(=O)(=O)N2CCOCC2)c1,1.57,
